Sampled rows, rich in hits. Any-hit rate of the full collection: about 9.6%.
Insulin prom inh: TRM-6 insulin promoter activity inhibition; TRM-6 cells (human fetal islet line), insulin promoter-eGFP reporter, imaging; reporter expression induced with tamoxifen; 130,000 compounds, 0.9% hits; inhibition, % at 2 µM;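 active = inhibition above the mean plus 3 SD, with well images judged a real hit on visual review, cut at about 60% in these data, passing the limit was not always enough; inconclusive = inhibition over the cutoff but images rejected on review; inactive = inhibition not above the cutoff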
Autophagy HCS: autophagy modulation, high-content screen. MEF GFP-LC3 puncta imaging; test concentration mostly 10 µM. calls only at 10 µM (by protocol). 190,000 compounds, 0.98% hits;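 active = percentage of spot-positive cells more than 3 SD above its plate mean, without a fluorescence outlier flag or 80% toxicity; inconclusive = no clear call, values can overlap the other calls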;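 also: spot-positive cell cutoff set from DMSO-treated cells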
Insulin prom up: MIN6 insulin promoter up-regulation; 190,000 compounds, 0.3% hits; AID 1625; z-score at 5 µM; MIN6 insulin promoter-GFP reporter, high-content imaging; stronger effect = higher value;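 active = z-score above 3 at 5 µM with at least 500 cells counted in the well; inconclusive = wells under 500 cells, flagged as cytotoxic or low count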
HCT116 PTEN-null: PTEN-deleted cell growth suppression | HCT116 PTEN-null viability, CellTiter-Glo, 60 h; stronger effect = lower value | viability, % at 10 µM | 140,000 compounds, 1.2% hits;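 active = viability at or below a set limit, 4 SD under the median of all tested compounds, cut at about 3.7% in these data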;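 also: PTEN knockout HCT116 line with beta catenin targeted HCT116 as companion control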
HCT116 bCat-KO: beta-catenin-lacking colon tumor cell growth suppression; HCT116 beta-catenin knockout viability, CellTiter-Glo, 60 h; stronger effect = lower value; viability, % at 10 µM; 140,000 compounds, 1.5% hits; AID 818;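 active = viability at or under a set limit, the compound median less 4 SD, cut at about 6% in these data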;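 also: 0% = Hyamine 1622 control at 20 µM and 100% = untreated cell control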
Lmaj promast: inhibitors of Leishmania major promastigote growth | AID 1063 | inhibition, % at 10 µM | Leishmania major promastigotes, resazurin fluorescence viability | 200,000 compounds, 9% hits; in the data active = inhibition above about 50%;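 also: promastigotes grown with compound for 44 hours at 28 °C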
Lmaj promast 1uM: L. major promastigote growth inhibition, 1 uM repeat; shares compounds with Lmaj promast; resazurin fluorescence, 48 h; inhibition, % at 1 µM; 1,100 compounds, 13% hits;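 active = inhibition above about 50% in both repeat tests, limit read from the data; inconclusive = one repeat under the set limit, the other over it; inactive = both repeats under the set limit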
The depositor's hits bear a star; i = inactive; ? = inconclusive; nt = no result shown; + = active, no number.

SMILES	Insulin prom inh	Autophagy HCS	Insulin prom up	HCT116 PTEN-null	HCT116 bCat-KO	Lmaj promast	Lmaj promast 1uM
N#CC1=C(c2ccccc2)/C(=C/c2ccccc2)OC1=O	36	i	0.96	8	14	92*	1
C=CCc1ccc(OCCOc2cccc3cccnc23)c(OC)c1	-24	i	-0.75	78	72	5	nt
O=C(CN1CCc2ccccc2C1)Nc1ccc(F)cc1F	6	i	-1.2	nt	nt	2	nt
COC(=O)COc1cc(C)cc2oc(=O)c(CC(=O)OC)c(C)c12	29	i	-0.18	101	113	-3	nt
C/C=C(\C)C(=O)NCCN1C2=NC[C@H](Cc3ccccc3)N2C[C@H]1Cc1ccc(O)cc1	nt	i	1	nt	nt	-4	nt
CCN(CC)CCOC(=O)C12CC3CC(CC(C3)C1)C2	9	i	-0.09	95	99	97*	-5
Cc1ccc(-n2sc3ccccc3c2=O)cc1	nt	i	0.88	1.1*	1.4*	43	nt
O=C(Cn1nc(Cc2cccnc2)c2ccccc2c1=O)Nc1ccc2c(c1)OCO2	nt	nt	-0.83	92	88	-5	nt
O=C(c1ccc(Cn2c(=O)[nH]c3ccccc3c2=O)cc1)N1CCN(c2ccccc2)CC1	-91	i	1.1	58	62	94*	14
COC(=O)c1cc(C)sc1NC(=O)C1CC(=O)NN1Cc1ccccc1 (configuration not stated)	nt	i	-0.42	86	92	95*	2
COc1cccc(NC(=O)c2cc(C(=O)Nc3cccc(OC)c3)n(C)n2)c1	29	i	0.79	110	115	-2	nt
O=C(Nc1ccc2nc(-c3ccco3)[nH]c2c1)c1cccs1	-12	i	0.05	78	87	88*	-20
COc1cc(NC(=O)c2ccc(S(=O)(=O)N(C)C)cc2)cc(OC)c1OC	33	i	0.11	89	91	-8	nt
CCNC(=S)NNc1ccccc1	nt	nt	0.12	nt	nt	nt	nt
O=c1cc(CO)oc(CN2CCN(c3ccccc3F)CC2)c1O	nt	nt	0.31	97	88	-3	nt
CCC(C)(C)c1ccc(Oc2ccc(N)cc2)cc1	-73	i	-0.14	nt	nt	95*	14
CCN(CC)CC(=O)Nc1cccc2c1C(=O)c1ccccc1C2=O	14	i	-0.24	nt	nt	9	nt
Cc1noc2ncnc(Sc3ccc(Br)cc3)c12	nt	i	0.74	nt	nt	67*	32
CN(c1ccccc1)S(=O)(=O)c1cc(C(=O)N2CCN(c3ccccn3)CC2)ccc1Cl	-25	i	0.31	71	60	90*	-1
O=C(NC1CCN(Cc2nnnn2CCc2ccccc2)CC1)c1ccccc1F	33	i	nt	99	95	13	nt
Cc1ccc2nc(Cl)c3nnnn3c2c1	-147	i	1	nt	nt	100*	93*
CN1CC(c2ccccn2)C2(SC(=S)N(Cc3ccccc3)C2=O)C12C(=O)Nc1ccccc12 (configuration not stated)	-54	i	-1.6	47	52	100*	14
CC(NC(=O)Nc1ccc(Cl)c(Cl)c1)C(c1ccccc1)N1CCOCC1 (configuration not stated)	-20	i	0.08	15	24	31	nt
COc1ccc(-n2c(N)c(C(=O)NCC3CCCO3)sc2=S)cc1 (configuration not stated)	-14	i	-0.12	90	100	-4	nt
CCc1ccc2[nH]c(=O)c(CN(CCCN3CCOCC3)C(=O)Nc3ccc(Cl)cc3)cc2c1	nt	i	-2.4	21	21	79*	-21
CCn1c(C)c(C(C)=O)c(N2CCN(c3cccc(Cl)c3)CC2)nc1=S	-28	i	1.3	74	86	-5	nt
CC[C@H](C)C(=O)O[C@H]1CCC=C2C=C[C@H](C)[C@H](CC[C@@H]3C[C@@H](O)CC(=O)O3)[C@H]21	-133	i	-1.7	nt	nt	76*	-6
CCCc1cc(=O)[nH]c(SCC(=O)N(C)CC(=O)Nc2ccccc2CC)n1	nt	i	-0.19	95	91	-17	nt
COC(=O)CS(=O)(=O)c1nnc([C@H](Cc2ccccc2)NC(=O)OC(C)(C)C)o1	70*	i	-0.08	91	98	101*	0
Cc1cc(C(=O)OCC(=O)NC(=O)NC(C)(C)C)c(C)o1	nt	i	0.81	87	113	5	nt
